Assay [1] concerns the target High affinity nerve growth factor receptor (Homo sapiens) (UniProt P04629). The note with it: at 1 µM.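 Also: each value is the mean percent inhibition of TRKA.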
The target in assay [2] is BDNF/NT-3 growth factors receptor (Homo sapiens) (UniProt Q16620). The note with it: at 0.1 µM.
Assay [3] has the same target. The conditions noted are these: at 1 µM.
The target in assay [4] is NT-3 growth factor receptor (Homo sapiens) (UniProt Q16288). The conditions noted are these: at 0.1 µM.
Chain of NT-3 growth factor receptor (Homo sapiens) (Q16288 32-839 limits assumed): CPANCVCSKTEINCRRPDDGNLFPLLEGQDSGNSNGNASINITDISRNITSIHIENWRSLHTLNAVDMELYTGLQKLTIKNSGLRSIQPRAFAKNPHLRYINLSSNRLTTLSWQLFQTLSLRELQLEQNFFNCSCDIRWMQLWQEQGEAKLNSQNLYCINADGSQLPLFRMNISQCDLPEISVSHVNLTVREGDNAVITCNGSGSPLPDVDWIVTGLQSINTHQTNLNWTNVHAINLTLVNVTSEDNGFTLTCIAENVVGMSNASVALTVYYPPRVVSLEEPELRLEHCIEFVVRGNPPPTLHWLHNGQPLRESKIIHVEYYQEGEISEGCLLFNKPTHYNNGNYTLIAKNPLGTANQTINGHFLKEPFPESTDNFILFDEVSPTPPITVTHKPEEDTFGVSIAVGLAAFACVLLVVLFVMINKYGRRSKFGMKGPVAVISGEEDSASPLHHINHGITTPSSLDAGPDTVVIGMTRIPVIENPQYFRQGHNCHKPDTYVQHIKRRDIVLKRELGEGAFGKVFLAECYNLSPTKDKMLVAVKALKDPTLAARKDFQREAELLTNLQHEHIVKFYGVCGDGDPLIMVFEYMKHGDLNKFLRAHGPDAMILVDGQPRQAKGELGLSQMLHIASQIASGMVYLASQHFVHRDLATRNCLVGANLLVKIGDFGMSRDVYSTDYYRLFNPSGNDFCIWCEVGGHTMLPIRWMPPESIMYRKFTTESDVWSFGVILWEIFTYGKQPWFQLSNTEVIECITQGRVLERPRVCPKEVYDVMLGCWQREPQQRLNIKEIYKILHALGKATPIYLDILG
Assay [5] has the same target. The conditions noted are these: at 1 µM.
The target in assay [6] is T1, Tyrosine-protein kinase TXK (Homo sapiens) (UniProt P42681).
T1 sequence (whole entry): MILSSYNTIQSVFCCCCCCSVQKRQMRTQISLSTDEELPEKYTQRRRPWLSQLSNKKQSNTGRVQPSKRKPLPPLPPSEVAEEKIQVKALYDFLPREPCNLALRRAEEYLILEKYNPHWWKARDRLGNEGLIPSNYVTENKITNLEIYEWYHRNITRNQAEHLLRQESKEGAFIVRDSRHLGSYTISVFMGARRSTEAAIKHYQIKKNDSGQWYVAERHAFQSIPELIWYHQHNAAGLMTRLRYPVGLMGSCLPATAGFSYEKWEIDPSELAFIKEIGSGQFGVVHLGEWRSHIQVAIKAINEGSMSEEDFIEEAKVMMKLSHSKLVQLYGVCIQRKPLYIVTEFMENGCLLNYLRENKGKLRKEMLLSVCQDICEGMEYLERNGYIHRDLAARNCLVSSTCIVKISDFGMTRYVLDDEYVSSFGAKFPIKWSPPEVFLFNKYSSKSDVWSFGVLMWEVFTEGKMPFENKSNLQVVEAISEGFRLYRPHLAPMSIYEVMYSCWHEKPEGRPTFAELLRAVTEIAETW
The note with it: at 0.1 µM.

Assay [7] concerns the target T1, Tyrosine-protein kinase TXK (Homo sapiens). The conditions noted are these: at 1 µM.
Assay [8] deals with Non-receptor tyrosine-protein kinase TYK2 (Homo sapiens) (UniProt P29597). The note with it: at 0.1 µM.
Chain of Non-receptor tyrosine-protein kinase TYK2 (Homo sapiens) (P29597 whole entry): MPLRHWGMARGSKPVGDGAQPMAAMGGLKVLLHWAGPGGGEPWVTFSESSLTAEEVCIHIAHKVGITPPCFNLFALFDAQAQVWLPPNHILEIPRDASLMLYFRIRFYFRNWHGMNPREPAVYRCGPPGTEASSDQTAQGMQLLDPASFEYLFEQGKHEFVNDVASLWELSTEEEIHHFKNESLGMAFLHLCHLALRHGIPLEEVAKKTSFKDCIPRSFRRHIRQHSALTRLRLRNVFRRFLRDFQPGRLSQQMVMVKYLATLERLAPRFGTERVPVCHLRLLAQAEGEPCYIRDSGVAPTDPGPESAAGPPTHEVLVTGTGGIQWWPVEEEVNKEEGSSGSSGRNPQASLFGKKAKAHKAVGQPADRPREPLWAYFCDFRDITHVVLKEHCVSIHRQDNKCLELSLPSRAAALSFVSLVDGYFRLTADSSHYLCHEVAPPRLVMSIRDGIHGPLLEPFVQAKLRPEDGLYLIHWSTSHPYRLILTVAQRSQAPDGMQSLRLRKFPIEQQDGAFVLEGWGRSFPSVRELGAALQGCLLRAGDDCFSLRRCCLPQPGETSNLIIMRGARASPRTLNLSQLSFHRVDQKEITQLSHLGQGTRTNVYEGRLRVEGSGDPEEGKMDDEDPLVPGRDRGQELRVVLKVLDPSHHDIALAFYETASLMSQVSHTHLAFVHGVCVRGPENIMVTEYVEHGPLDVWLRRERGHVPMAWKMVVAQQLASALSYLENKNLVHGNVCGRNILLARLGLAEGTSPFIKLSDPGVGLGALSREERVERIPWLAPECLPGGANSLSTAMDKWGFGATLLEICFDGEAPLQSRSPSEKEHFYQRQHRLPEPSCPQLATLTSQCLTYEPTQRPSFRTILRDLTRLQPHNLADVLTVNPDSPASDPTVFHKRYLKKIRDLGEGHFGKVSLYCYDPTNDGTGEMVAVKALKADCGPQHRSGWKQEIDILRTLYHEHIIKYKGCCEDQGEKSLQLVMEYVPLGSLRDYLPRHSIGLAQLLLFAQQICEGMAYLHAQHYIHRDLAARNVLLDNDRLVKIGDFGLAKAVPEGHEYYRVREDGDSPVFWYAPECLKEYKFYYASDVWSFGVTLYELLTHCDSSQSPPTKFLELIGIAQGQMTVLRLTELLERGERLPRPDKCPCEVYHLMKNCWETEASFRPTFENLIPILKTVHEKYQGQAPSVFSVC
Assay [9] addresses T2, Dual specificity protein kinase TTK (Homo sapiens) (UniProt P33981).
T2 sequence (whole entry): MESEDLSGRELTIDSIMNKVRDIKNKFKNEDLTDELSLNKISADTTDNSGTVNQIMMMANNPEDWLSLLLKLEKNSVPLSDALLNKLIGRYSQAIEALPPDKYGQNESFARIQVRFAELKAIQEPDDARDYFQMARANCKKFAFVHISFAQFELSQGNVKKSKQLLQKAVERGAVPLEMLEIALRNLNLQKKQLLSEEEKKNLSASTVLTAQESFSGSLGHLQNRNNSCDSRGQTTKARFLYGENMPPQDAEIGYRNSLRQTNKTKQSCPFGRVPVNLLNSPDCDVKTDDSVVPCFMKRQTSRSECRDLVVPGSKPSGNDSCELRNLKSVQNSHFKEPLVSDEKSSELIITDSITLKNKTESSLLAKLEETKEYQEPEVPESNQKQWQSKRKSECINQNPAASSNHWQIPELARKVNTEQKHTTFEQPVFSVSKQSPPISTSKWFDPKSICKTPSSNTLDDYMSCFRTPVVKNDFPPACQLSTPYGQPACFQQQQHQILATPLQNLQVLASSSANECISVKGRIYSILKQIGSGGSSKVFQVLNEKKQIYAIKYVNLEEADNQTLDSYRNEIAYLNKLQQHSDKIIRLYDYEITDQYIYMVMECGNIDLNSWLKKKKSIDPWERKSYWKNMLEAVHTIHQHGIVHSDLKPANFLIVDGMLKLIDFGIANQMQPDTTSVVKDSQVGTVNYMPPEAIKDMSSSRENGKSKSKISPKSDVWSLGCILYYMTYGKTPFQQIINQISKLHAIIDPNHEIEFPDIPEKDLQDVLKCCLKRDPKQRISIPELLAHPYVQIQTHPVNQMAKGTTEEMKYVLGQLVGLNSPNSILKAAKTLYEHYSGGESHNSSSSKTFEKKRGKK
The note with it: at 1 µM.

The target of assay [10] is T3, Aurora kinase A (Homo sapiens) (UniProt O14965).
T3 sequence (whole entry): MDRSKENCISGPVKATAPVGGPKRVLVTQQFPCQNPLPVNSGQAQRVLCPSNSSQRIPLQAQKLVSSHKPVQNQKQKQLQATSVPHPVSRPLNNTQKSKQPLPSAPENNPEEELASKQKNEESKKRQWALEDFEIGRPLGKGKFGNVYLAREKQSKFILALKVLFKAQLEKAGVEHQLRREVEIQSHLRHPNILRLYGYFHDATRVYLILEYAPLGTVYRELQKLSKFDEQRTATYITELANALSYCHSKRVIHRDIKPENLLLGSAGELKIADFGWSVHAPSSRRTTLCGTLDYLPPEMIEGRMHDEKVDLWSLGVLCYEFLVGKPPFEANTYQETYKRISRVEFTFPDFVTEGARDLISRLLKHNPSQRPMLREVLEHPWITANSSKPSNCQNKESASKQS
The note with it: at 0.1 µM.

In assay [11] the target is T3, Aurora kinase A (Homo sapiens). The conditions noted are these: at 1 µM.
The target in assay [12] is Aurora kinase B (Homo sapiens) (UniProt Q96GD4). The note with it: at 0.1 µM.
Chain of Aurora kinase B (Homo sapiens) (Q96GD4 whole entry): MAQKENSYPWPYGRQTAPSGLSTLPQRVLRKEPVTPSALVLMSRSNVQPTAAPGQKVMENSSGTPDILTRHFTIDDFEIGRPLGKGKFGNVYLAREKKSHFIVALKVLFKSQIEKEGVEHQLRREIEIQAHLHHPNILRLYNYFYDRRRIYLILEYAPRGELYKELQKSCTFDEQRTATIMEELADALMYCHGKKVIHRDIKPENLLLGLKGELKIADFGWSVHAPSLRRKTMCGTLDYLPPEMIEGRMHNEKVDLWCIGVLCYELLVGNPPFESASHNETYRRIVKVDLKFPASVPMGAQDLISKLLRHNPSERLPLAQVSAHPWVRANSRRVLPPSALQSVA
For assay [13] the target is unchanged. The note with it: at 1 µM.
In assay [14] the target is T4, Aurora kinase C (Homo sapiens) (UniProt Q9UQB9).
T4 sequence (whole entry): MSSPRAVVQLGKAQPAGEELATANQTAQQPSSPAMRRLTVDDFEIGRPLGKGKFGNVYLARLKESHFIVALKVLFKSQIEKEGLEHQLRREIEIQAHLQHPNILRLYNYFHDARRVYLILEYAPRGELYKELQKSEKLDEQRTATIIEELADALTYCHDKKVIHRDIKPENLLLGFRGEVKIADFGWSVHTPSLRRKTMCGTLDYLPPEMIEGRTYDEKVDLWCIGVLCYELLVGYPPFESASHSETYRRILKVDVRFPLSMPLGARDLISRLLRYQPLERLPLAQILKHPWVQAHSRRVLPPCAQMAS
The conditions noted are these: at 0.1 µM.

The target of assay [15] is T4, Aurora kinase C (Homo sapiens). The conditions noted are these: at 1 µM.
In assay [16] the target is Serine/threonine-protein kinase 10 (Homo sapiens) (UniProt O94804). The note with it: at 0.1 µM.
Chain of Serine/threonine-protein kinase 10 (Homo sapiens) (O94804 whole entry, looked up): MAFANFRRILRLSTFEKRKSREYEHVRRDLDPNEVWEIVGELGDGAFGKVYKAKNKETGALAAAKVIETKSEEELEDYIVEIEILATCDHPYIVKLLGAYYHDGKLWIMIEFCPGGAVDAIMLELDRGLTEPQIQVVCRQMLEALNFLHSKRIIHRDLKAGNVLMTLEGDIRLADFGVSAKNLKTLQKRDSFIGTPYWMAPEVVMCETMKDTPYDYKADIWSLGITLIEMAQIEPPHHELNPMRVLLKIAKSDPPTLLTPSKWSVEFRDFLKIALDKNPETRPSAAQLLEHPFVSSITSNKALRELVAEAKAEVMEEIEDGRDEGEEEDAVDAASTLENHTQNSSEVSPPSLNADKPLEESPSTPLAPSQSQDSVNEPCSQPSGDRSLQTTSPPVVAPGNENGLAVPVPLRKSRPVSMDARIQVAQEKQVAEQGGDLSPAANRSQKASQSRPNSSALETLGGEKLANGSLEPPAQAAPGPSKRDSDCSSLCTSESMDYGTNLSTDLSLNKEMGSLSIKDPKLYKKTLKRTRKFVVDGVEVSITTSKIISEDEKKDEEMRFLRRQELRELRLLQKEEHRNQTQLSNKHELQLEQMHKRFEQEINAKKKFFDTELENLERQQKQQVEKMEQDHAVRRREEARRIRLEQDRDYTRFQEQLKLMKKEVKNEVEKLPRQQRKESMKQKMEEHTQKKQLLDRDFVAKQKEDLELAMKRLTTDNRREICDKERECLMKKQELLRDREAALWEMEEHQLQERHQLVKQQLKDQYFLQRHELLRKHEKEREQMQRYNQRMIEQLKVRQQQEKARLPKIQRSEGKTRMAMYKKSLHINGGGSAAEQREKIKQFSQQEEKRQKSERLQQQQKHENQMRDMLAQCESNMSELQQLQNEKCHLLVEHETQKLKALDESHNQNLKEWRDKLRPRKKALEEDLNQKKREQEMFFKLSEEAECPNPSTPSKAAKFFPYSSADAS
For assay [17] the target is unchanged. The note with it: at 1 µM.
For assay [18], the target named is T5, Mitogen-activated protein kinase kinase kinase kinase 2 (Homo sapiens) (UniProt Q12851).
T5 sequence (whole entry): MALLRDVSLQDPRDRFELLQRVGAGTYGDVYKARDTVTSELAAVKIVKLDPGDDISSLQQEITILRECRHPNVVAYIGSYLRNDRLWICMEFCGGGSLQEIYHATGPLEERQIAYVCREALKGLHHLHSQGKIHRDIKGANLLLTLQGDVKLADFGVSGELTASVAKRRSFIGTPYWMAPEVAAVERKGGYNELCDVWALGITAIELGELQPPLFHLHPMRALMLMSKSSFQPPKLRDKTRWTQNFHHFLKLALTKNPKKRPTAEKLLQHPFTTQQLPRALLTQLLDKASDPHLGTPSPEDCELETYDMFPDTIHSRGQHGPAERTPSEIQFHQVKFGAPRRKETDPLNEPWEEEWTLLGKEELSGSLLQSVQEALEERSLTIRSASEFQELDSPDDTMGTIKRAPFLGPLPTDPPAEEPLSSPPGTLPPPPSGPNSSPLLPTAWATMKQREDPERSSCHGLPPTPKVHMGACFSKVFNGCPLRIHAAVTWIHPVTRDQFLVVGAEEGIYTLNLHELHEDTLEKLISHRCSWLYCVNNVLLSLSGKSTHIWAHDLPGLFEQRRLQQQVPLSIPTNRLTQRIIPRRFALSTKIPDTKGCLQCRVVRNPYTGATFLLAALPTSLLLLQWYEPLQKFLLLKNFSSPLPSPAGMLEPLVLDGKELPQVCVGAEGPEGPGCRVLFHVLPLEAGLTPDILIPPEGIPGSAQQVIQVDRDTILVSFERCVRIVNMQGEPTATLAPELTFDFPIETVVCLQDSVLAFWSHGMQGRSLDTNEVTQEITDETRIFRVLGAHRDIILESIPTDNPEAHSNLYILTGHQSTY
The conditions noted are these: at 0.1 µM.

Assay [19] deals with T5, Mitogen-activated protein kinase kinase kinase kinase 2 (Homo sapiens). The conditions noted are these: at 1 µM.
Assay [20] addresses Mitogen-activated protein kinase kinase kinase kinase 4 (Homo sapiens) (UniProt O95819). The note with it: at 0.1 µM.

This passage reports inhibition results from ChEMBL document CHEMBL1961873, “Compounds: GSK PKIS; Assays: Nanosyn kinase panel” (2012).

Chain of High affinity nerve growth factor receptor (Homo sapiens) (P04629 33-796 limits assumed): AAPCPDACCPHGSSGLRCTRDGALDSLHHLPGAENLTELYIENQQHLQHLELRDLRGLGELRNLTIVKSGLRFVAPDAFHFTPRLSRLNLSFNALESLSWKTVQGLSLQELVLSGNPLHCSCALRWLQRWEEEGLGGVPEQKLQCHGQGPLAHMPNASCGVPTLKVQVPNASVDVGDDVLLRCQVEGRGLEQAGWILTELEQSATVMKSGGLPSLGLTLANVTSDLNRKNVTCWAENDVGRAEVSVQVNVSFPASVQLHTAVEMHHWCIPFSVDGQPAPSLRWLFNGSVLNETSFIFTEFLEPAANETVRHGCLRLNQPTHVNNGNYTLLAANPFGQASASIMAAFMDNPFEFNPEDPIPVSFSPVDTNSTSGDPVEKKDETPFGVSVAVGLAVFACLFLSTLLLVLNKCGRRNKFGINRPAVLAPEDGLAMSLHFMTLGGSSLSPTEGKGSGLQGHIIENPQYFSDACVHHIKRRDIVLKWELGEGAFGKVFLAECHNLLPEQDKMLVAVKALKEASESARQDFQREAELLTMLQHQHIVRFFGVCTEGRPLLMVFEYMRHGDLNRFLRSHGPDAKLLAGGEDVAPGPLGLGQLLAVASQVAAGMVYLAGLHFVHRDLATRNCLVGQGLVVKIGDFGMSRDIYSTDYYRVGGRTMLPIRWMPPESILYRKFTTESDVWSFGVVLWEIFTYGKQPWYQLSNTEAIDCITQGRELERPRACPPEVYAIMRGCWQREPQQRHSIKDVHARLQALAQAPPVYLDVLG
Chain of BDNF/NT-3 growth factors receptor (Homo sapiens) (Q16620 32-822 limits assumed): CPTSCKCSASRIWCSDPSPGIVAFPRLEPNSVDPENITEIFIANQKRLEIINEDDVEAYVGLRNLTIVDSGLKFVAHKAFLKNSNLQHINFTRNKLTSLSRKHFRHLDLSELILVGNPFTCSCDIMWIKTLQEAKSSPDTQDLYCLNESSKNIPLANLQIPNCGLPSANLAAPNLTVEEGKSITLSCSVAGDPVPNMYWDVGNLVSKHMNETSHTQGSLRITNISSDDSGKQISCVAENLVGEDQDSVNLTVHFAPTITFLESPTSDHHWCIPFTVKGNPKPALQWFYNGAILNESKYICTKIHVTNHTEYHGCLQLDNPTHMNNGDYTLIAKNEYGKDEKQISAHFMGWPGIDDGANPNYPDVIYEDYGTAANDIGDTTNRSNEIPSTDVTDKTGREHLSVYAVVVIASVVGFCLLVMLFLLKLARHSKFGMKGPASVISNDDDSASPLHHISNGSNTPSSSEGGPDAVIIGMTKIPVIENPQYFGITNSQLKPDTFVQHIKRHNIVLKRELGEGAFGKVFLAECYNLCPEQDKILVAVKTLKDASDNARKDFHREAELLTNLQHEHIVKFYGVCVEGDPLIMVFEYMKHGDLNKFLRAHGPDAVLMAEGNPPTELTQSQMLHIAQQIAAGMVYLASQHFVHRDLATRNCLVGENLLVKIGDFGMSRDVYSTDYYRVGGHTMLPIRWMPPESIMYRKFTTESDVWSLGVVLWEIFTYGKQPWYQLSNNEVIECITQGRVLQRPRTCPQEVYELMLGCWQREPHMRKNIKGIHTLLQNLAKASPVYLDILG

What is called inhibition is the drop in the measured response relative to a control, in per cent. As to `COC(=O)Nc1nc2ccc(Sc3ccc(NC(=O)Nc4cc(C(F)(F)F)ccc4F)cc3)cc2[nH]1`, the inhibition in assay [1] worked out at 83%; in assay [2], 15.1%; in assay [3] it was 71.8%; in [4], 15.5%; in [5], 69.5%; in assay [6], 3.58%. In addition, the inhibition is 4.98% in [7]; -0.72% in [8]; 8.33% in [9]; 1.16% in assay [10]; 7.64% in assay [11]; 0.96% in [12]. The inhibition in [13] amounted to 8.08%; in assay [14] it was 1.09%; in assay [15], 6.4%; in [16], 18.9%; in [17], 72.7%; in assay [18] it was 7.11%. Also, the inhibition in assay [19] was 27.5%; in assay [20] it was 5%.
For the compound `CS(=O)(=O)CCNCc1ccc(-c2ccc3ncnc(Nc4ccc(OCc5ccccc5)c(Br)c4)c3c2)o1`, the inhibition in [1] is 0.51%; in [2], 3%; in assay [3], 4.04%; in [4], 2%; in assay [5] it was 1.45%; in [6], -5.68%. For the same compound, the inhibition in assay [7] is 2.31%; in assay [8], -5.11%; in assay [9], 10.2%; in assay [10] it was -1.23%; in assay [11], -1.79%; in assay [12] it was -1.52%. In addition, the inhibition in [13] is 3.89%; in [14] it was -3.26%; in assay [15] it was 1.56%; in assay [16], 8.55%; in assay [17], 16.4%; in assay [18], 0.72%. In addition, the inhibition in [19] came out at 0.4%; in assay [20], 3.17%.
For the compound `C/C(Nc1ccc(S(N)(=O)=O)cc1)=C1/C(=O)Nc2ccccc21`, the inhibition was 38.3% in assay [1]; 14.1% in assay [2]; 61.8% in assay [3]; 17.4% in [4]; 87.1% in [5]; -0.52% in assay [6]. The inhibition in [7] was -0.74%; in assay [8], 1.41%; in assay [9], 35.7%; in assay [10], 2.21%; in assay [11], 37.8%; in [12] it was 8.07%. Further, the inhibition was found to be 48% in [13]; 7.34% in assay [14]; 85.7% in assay [15]; 0.97% in [16]; 9.28% in assay [17]; 1.58% in [18]. Besides, the inhibition in [19] is 17.7%; in [20], 44.9%.
In the case of `O=C(Nc1n[nH]c2cc(-c3cc(F)ccc3F)ccc12)C1CC1`, the inhibition in [1] came to 8.4%; in assay [2] it was 3.77%; in assay [3], 8.07%; in [4], 3.77%; in [5], 14%; in assay [6] it was 2.25%. Also, the inhibition in [7] is 0.99%; in assay [8], -1%; in assay [9] it was 9.7%; in [10], 2.63%; in assay [11] it was 18.1%; in assay [12], 2.4%. In addition, the inhibition was found to be 6.93% in [13]; 0.12% in assay [14]; 8.07% in assay [15]; 4.84% in assay [16]; 13.1% in assay [17]; 0.39% in assay [18]. Further, the values for the inhibition in assay [19] and in assay [20] were 5.06% and 16.4%, respectively.
